Measurements: the supplement of paper PMC11624193, “Coupling cellular drug-target engagement to downstream pharmacology with CeTEAM” (Nature Communications, 2024)
Where a name gives a salt, the structure may show the parent alone. Unmarked numbers belong to inactive results.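 How the source made its calls: active = log2 fold change beyond 2 SD from the library mean after excluding viability outliers; inactive = within 2 SD.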

Each compound was assayed against PARP1 L713F-nLuc biosensor (HCT116) (UniProt P09874) (assay: PARP1 L713F-nLuc/akaLuc ratio relative to DMSO control (biosensor stabilization) (fold change); higher = more PARP1 biosensor stabilization (target engagement / stabilizer), active = hit call of the paper). Conditions: stock concentration (mM; final µM = stock mM x 1): 10; 24 h.
Sequence of PARP1 L713F-nLuc biosensor (HCT116) (P09874 whole entry L713F, looked up): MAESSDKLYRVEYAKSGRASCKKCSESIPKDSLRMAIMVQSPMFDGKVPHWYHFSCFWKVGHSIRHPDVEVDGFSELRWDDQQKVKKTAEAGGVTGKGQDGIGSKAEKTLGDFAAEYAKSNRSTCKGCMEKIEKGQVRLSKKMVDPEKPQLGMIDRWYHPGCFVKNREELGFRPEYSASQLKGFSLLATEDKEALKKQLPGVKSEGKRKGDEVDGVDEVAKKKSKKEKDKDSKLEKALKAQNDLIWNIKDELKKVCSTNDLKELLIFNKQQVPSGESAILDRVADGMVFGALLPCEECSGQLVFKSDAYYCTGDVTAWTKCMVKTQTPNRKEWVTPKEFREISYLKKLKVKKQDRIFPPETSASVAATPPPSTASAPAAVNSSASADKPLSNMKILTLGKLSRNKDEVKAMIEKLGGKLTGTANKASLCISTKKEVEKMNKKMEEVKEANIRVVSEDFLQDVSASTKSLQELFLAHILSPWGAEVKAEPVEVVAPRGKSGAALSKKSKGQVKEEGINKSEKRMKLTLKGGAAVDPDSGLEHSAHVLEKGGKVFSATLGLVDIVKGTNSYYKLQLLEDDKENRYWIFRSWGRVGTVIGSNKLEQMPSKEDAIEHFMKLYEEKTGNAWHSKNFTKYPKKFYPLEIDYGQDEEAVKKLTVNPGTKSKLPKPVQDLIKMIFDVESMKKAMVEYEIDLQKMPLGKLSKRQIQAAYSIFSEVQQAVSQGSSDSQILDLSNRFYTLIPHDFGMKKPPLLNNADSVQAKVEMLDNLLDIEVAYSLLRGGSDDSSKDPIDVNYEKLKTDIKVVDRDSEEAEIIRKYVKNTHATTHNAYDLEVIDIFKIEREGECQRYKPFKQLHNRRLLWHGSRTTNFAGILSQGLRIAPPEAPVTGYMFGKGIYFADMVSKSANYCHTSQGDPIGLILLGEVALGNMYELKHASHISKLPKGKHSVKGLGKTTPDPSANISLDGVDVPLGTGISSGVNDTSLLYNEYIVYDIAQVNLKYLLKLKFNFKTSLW

SMILES | PARP1 L713F-nLuc/akaLuc ratio
CC[C@H](C)[C@H](NC(=O)[C@H](CCCCN)NC(=O)[C@H](CC(C)C)NC(=O)[C@@H]1CCCN1C(=O)[C@H](CCC(=O)O)NC(=O)[C@H](Cc1ccc(O)cc1)NC(=O)[C@@H](NC(=O)[C@H](CO)NC(=O)CNC(=O)[C@H](CO)NC(=O)[C@H](CCCN=C(N)N)NC(=O)[C@H](CCCCN)NC(=O)[C@@H](NC(=O)[C@@H](N)CCCN=C(N)N)[C@@H](C)O)C(C)C)C(=O)O [Malantide] | 1.76
Cc1cc(C)c(CNC(=O)c2cc(-c3ccc(CN4CCOCC4)cc3)cc3c2cnn3C2CCCC2)c(=O)[nH]1 | 1.16
COc1ccc2c(Oc3ccc4c(C(=O)Nc5ccccc5N)cccc4c3)ccnc2c1 [Chiauranib] | 0.819
O=C(Nc1ccc(C(F)(F)F)cc1)Nc1ccc(S(=O)(=O)N2CCC[C@H]2C(=O)Nc2ccccc2)cc1 | 0.728
C[C@@H]1CCN(C(=O)CC#N)C[C@@H]1N(C)c1ncnc2[nH]ccc12 | 0.783
CCNC(=O)CCC/C=C\C[C@@H]1[C@@H](/C=C/[C@@H](O)CCc2ccccc2)[C@H](O)C[C@@H]1O [Bimatoprost] | 0.942
O=c1c(-n2ccnn2)c[nH]n1-c1cc(N2CCOCC2)ncn1 [Molidustat] | 0.788
O=C(NOCCO)c1ccc2cncn2c1Nc1ccc(I)cc1F | 0.421
CC1=C(/C=C/C(C)=C/C=C/C(C)=C/C(=O)O)C(C)(C)CCC1 [Tretinoin] | 0.599
C[C@]12CC[C@@H]3c4ccc(O)cc4C[C@@H](CCCCCCCCC[S+]([O-])CCCC(F)(F)C(F)(F)F)[C@H]3[C@@H]1CC[C@@H]2O (stereo partly drawn) [Fulvestrant] | 0.949
S=C(NCc1ccc2c(c1)OCO2)N1CCN(c2ncnc3c2oc2ccccc23)CC1 [Amuvatinib (MP-470)] | 0.659
C=CC(=O)Nc1cccc(CNc2nc(Nc3ccc(N4CCN(C)CC4)cc3OC)ncc2Cl)c1 | 1.54
N=C(NC(=N)N1CCCC1)Nc1ccc(OC(F)(F)F)cc1 | 1.01
Nc1ncc(-c2cnn(CCO)c2)c2scc(-c3ccc(NC(=O)Nc4cccc(F)c4)cc3)c12 [Ilorasertib (hydrochloride)] | 0.906
O=c1c(O)c(-c2ccc(O)c(O)c2)oc2cc(O)ccc12 [Fisetin] | 0.701
CC(C)(C#N)c1cc(Cn2cncn2)cc(C(C)(C)C#N)c1 [Anastrozole] | 0.888
COc1nn(C)cc1Nc1nccc(-c2c[nH]c3c(NC(=O)[C@@H](C)N4CCN(C)CC4)cccc23)n1 [Golidocitinib] | 0.637
Cc1cc(Nc2cc(N3CCN(C)CC3)nc(Sc3ccc(NC(=O)C4CC4)cc3)n2)n[nH]1 [Tozasertib (VX-680, MK-0457)] | 0.821
Cc1cc(C)c(CNC(=O)c2cc(-c3ccc(N4CCN(C)CC4)nc3)cc3c2c(C)cn3C(C)C)c(=O)[nH]1 | 1.47

SMILES | PARP1 L713F-nLuc/akaLuc ratio
Nc1nc(=S)c2[nH]cnc2[nH]1 [6-Thioguanine] | 1.43
O=C(NCc1ccncc1)C12CC3CC(C1)CC(c1ccc(Cl)cc1)(C3)C2 | 0.757
CCN(C(=O)c1ccccc1OC)c1cc2c(cc1N1CCNC[C@H]1C)n(C)c(=O)n2C | 0.597
CC(=O)Nc1cccc(-n2c(=O)n(C3CC3)c(=O)c3c(Nc4ccc(I)cc4F)n(C)c(=O)c(C)c32)c1 | 0.502
CC(C)[C@H]1C(=O)N[C@@H](CCCN=C(N)N)C(=O)NCC(=O)N[C@@H](CC(=O)O)C(=O)N[C@H](Cc2ccccc2)C(=O)N1C | 0.738
Cn1c(=O)c2c(ncn2CC(=O)O)n(C)c1=O [Acefylline] | 0.921
O=C(O)[C@]1(Cc2cccc(Nc3nccs3)n2)CC[C@@H](Oc2cccc(Cl)c2F)CC1 | 1.05
O=C(Nc1cc(Cl)cc(Cl)c1)Nc1cc(Cl)cc(Cl)c1 | 1.29
O=C(CCCCCCC(=O)NO)NO [Suberoyl bis-hydroxamic acid] | 0.788
O=C(O)c1ccc2c(c1)nc(Nc1cccc(Cl)c1)c1ccncc12 [Silmitasertib (CX-4945)] | 0.822
O=C(O)CNC(=O)c1ncc(-c2cccc(F)c2)cc1O | 0.618
Cc1cc(C)c(CN2CCc3c(Cl)cc(-c4c(C)noc4C)c(Cl)c3C2=O)c(=O)[nH]1 | 0.881
CC/C(=C(\c1ccc(O)cc1)c1ccc(OCCN(C)C)cc1)c1ccccc1 [4-Hydroxytamoxifen] | 0.97
Cc1cc(C)cc(Oc2ccc(CNC(=O)[C@H](C)N)cc2C)c1 | 1.24
CC(C)(C)NC(=O)[C@H]1CC[C@H]2[C@@H]3CC[C@H]4NC(=O)C=C[C@]4(C)[C@H]3CC[C@]12C [Finasteride] | 1.22
C[C@H]1CCCN1Cc1nc2cc(NC(=O)c3ccc4c(cnn4C)c3)ccc2[nH]1 | 0.788
Cc1[nH]nc(C(F)(F)F)c1Cc1sc2c(c1C(=O)N1C[C@](C)(O)CO1)c(=O)n(C)c(=O)n2C(C)C | 0.93
CC/C(=C(\c1ccccc1)c1ccc(OCCNC)cc1)c1ccccc1 [N-Desmethyltamoxifen (hydrochloride)] | 0.968
O=C1CCC(N2C(=O)c3ccccc3C2=O)C(=O)N1 (stereo not drawn) [Thalidomide] | 0.757
